From PubChem BioAssay (Tox21) come the findings set out here.

In experiment [1] the target is Retinoic acid receptor RXR-alpha (Homo sapiens) (UniProt P19793). The experiment can be described thus: qHTS assay to identify small molecule agonists of the RXR signaling pathway (AID 1159527; calls by dose curve; note: nearly all actives have a fitted effect of over 35% in size; note: potency is the fitted concentration of half-maximal effect). A digest of the protocol: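 Beta-lactamase reporter assay, agonist format. Engineered HEK 293T line, charcoal-stripped FBS at 2%, overnight (16 hr) exposure, fluorescence at 460 and 530 nm after 405 nm excitation.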
For orientation: qHTS replaces the single test concentration by a dilution series.

The nature of experiment [2]: qHTS assay to identify small molecule agonists of the RXR signaling pathway - cell viability counter screen (AID 1159529).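 Note: HEK 293T cells carrying an RXR-alpha UAS beta-lactamase reporter; series mostly up to about 77 µM; nearly all actives have a fitted effect of over 50% in size.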 In a few lines:
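Same-well viability check after the LiveBLAzer FRET read: CellTiter-Glo added, luminescence measured after 30 min at room temperature. Reporter HEK 293T cells had been treated with compounds for 16 hr following a 5 hr preincubation.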

The nature of experiment [3]: qHTS assay to identify small molecule antagonists of the retinoid acid receptor (RAR) signaling pathway - cell viability counter screen (AID 1159551). Note: nearly all actives have a fitted effect of over 35% in size. A digest of the protocol: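 C3RL4 cells were seeded overnight at 37 C, then treated with compounds plus 1 uM (final) retinol for 6 h at 37 C. Viability was read as ATP by CellTiter-Glo luminescence after 30 min at room temperature.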

A short description of experiment [4]: qHTS assay to identify small molecule antagonists of the retinoic acid receptor (RAR) signaling pathway (AID 1159552; note: nearly all actives have a fitted effect of over 50% in size). In a few lines: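 Readout: luciferase luminescence, 30 min post-reagent at RT. Setup: C3RL4 RARE reporter cells, compounds plus retinol 1 uM final, 6 hr incubation at 37 C and 5% CO2.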
Experiment [5] is described as follows: qHTS assay to identify small molecule antagonists of the estrogen related receptor (ERR) signaling pathway from Tox21 library - cell viability counter screen (AID 1224834). Note: nearly all actives have a fitted effect of over 30% in size. A digest of the protocol:
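ERR reporter cells were plated 6 h before compound addition, then exposed to test compounds in DMSO for 17.5 h at 37 C. Viability was read as CellTiter-Fluor fluorescence after a 30-minute incubation at 37 C.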

Experiment [6] has as its target Luciferin 4-monooxygenase (Photinus pyralis) (UniProt P08659). The experiment can be described thus: qHTS assay to identify small molecule inhibitors of firefly luciferase (AID 1224835). Note: series mostly up to about 120 µM; nearly all actives have a fitted effect of over 25% in size. A digest of the protocol:
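Quantitative HTS format; KM concentrations of both substrates. Purified P. pyralis FLuc activity quantified from luminescence images.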

A short description of experiment [7]: qHTS assay to identify small molecule agonists of the constitutive androstane receptor (CAR) signaling pathway - cell viability counter screen (AID 1224836). Note: series mostly up to about 92 µM; nearly all actives have a fitted effect of over 45% in size. In a few lines: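 Compound titrations (15 concentrations) went onto HepG2-CYP2B6-hCAR cells 4 h after seeding, alongside PK11195 at a final 0.75 uM; a 23 h, 37 C/5% CO2 incubation preceded CellTiter-Fluor viability measurement.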

The nature of experiment [8]: qHTS assay to identify small molecule antagonists of the constitutive androstane receptor (CAR) signaling pathway - cell viability counter screen (AID 1224837). Note: series mostly up to about 92 µM; nearly all actives have a fitted effect of over 45% in size. In a few lines: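 HepG2 cells stably expressing hCAR and a CYP2B6-2.2kb reporter were plated and pre-incubated 4 hr at 37 C/5% CO2, then given compounds at 15 concentrations plus 50 nM CITCO (final). After 23 hr, viability was read by CellTiter-Fluor fluorescence.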

Experiment [9] concerns the target Nuclear receptor subfamily 1 group I member 3 (Homo sapiens) (UniProt Q14994). The experiment can be described thus: qHTS assay to identify small molecule antagonists of the constitutive androstane receptor (CAR) signaling pathway (AID 1224838). Note: nearly all actives have a fitted effect of over 40% in size. A digest of the protocol: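 HepG2 cells stably co-transfected with hCAR and a CYP2B6-2.2kb luciferase reporter were seeded 4 h before compound addition at 15 concentrations. Cells were stimulated with 50 nM CITCO (final) for 24 h at 37 C; luciferase luminescence was then read.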

Experiment [10] has the same target. The experiment can be described thus: qHTS assay to identify small molecule agonists of the constitutive androstane receptor (CAR) signaling pathway (AID 1224839). Note: nearly all actives have a fitted effect of over 15% in size. Note: potency is the fitted concentration of half-maximal effect. In a few lines: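 In this screen, CAR-driven CYP2B6 promoter activity is measured by luminescence in HepG2-CYP2B6-hCAR cells after 24 h with test compounds and 0.75 uM PK11195 (final concentration).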

Experiment [11] can be described thus: qHTS assay to identify small molecule antagonists of the estrogen related receptor signaling pathway with the pleiotropic PPARgamma coactivator (PGC) from Tox21 10K library - cell viability counter screen (AID 1224840; active = well fitted cell-killing curve with a large enough effect in the repeat runs, not every such curve was filed as active; note: nearly all actives have a fitted effect of over 40% in size). A digest of the protocol: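 PGC/ERR cells were seeded at 2,000 cells/well and left 6 hours at 37 C/5% CO2 before pin-tool addition of compounds in DMSO. After 17.5 hours at 37 C, CellTiter-Fluor was added and fluorescence read 30 minutes later.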

Experiment [12] in a line: qHTS assay to identify small molecule antagonists of the estrogen related receptor signaling pathway with the pleiotropic PPARgamma coactivator (PGC) from Tox21 10K library (AID 1224841; call rule not given here; note: series mostly up to about 92 µM; actives are mostly falling curves and most rising ones were filed inactive; nearly all actives have a fitted effect of over 50% in size). A digest of the protocol:
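PGC/ERR reporter cells were seeded at 2,000 cells/well and held 6 hours at 37 C/5% CO2 before pin-tool addition of compounds in DMSO. After 18 hours at 37 C, One-Glo was added and luminescence read after 30 minutes at room temperature.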

A short description of experiment [13]: qHTS assay to identify small molecule agonists of the estrogen related receptor signaling pathway with the pleiotropic PPARgamma coactivator (PGC) from Tox21 10K library (AID 1224842). Note: nearly all actives have a fitted effect of over 15% in size. In a few lines:
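PGC/ERR reporter cells (NTP line) were seeded 2,000 per well, rested 6 h at 37 C/5% CO2, then pin-dosed with compounds in DMSO for 18 h at 37 C; luciferase read by One-Glo luminescence after 30 min at room temperature.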

A short description of experiment [14]: qHTS assay to identify small molecule agonists of the retinoic acid receptor (RAR) signaling pathway (AID 1159553). Note: potency is the fitted concentration of half-maximal effect. In a few lines:
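C3RL4 cells carrying a RARE luciferase reporter were plated overnight at 37 C, then exposed to compounds in DMSO for 6 hr at 37 C and 5% CO2. Luminescence was read 30 min after luciferase reagent addition at room temperature.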

A short description of experiment [15]: qHTS assay to identify small molecule antagonists of the estrogen related receptor (ERR) signaling pathway - cell viability counter screen (AID 1224818).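 Note: series mostly up to about 46 µM; viability measured after 17.5 h of compound exposure.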 In a few lines:
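ERR reporter cells plated 6 h at 37 C/5% CO2, then compounds in DMSO pin-transferred and incubated 17.5 h at 37 C. Viability read as CellTiter-Fluor fluorescence after 30 min at 37 C.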

The nature of experiment [16]: qHTS assay to identify small molecule antagonists of the estrogen related receptor signaling pathway with the pleiotropic PPARgamma coactivator (PGC) cell viability counter screen (AID 1224822; note: series mostly up to about 46 µM). In a few lines:
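PGC/ERR cells were seeded at 2,000 cells/well, rested 6 h at 37 C/5% CO2, then given compounds in DMSO by pin tool and incubated 17.5 h at 37 C. Viability came from CellTiter-Fluor fluorescence after 30 min.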

Inconclusive results are not listed. Values without a mark were called inactive. Calls of active or inactive are those of the source. Unless noted, calls come from the whole dose curve; as a rule, active = well fitted curve in the direction sought with a large enough effect in the repeat runs; inconclusive = weak or mixed curves; inactive = no such curve, though single readings can be large; an effect the other way counts as inactive or inconclusive.

Luciferin 4-monooxygenase (Photinus pyralis), sequence (P08659 whole entry, looked up): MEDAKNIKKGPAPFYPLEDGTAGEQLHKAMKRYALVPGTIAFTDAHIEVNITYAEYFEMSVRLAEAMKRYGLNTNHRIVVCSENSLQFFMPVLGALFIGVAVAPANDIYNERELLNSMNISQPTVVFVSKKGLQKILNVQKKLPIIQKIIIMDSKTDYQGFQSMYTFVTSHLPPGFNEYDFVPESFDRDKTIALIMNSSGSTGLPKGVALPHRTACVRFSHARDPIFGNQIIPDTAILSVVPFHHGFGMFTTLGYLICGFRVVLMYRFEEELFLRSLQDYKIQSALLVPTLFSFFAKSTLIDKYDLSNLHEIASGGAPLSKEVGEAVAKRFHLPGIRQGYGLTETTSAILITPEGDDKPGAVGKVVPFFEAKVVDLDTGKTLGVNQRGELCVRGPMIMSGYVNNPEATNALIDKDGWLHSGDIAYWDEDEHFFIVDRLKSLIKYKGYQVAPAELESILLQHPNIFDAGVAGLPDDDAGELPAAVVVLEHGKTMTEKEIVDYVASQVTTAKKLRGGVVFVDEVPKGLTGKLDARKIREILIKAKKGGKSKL
Nuclear receptor subfamily 1 group I member 3 (Homo sapiens), sequence (Q14994 whole entry, looked up): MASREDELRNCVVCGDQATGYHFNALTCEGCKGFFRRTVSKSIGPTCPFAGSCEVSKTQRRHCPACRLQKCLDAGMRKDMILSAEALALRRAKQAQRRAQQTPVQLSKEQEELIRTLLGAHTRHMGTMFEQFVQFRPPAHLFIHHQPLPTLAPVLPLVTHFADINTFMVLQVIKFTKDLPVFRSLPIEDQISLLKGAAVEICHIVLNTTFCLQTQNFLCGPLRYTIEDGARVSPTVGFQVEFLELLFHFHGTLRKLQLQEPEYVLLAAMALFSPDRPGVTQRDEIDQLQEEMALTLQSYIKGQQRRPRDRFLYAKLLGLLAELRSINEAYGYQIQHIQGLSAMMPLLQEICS
Retinoic acid receptor RXR-alpha (Homo sapiens), sequence (P19793 whole entry, looked up): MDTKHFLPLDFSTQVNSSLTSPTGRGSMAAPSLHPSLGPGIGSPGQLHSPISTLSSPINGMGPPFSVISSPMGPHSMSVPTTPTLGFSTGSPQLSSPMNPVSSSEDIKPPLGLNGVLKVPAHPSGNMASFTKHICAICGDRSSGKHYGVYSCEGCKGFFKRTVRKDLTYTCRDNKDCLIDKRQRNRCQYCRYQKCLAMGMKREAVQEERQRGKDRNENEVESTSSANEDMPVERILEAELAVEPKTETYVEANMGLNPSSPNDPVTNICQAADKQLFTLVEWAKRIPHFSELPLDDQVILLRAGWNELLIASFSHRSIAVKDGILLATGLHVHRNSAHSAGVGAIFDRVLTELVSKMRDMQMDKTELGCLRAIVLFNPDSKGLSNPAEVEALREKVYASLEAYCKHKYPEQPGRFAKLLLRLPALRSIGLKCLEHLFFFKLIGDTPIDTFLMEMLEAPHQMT

On to `O=C1CCCC(=O)O1`, for which the Potency result in experiment [1], in experiment [5], in experiment [6], in experiment [7], in [8] and in [10] was “inactive” throughout. For the same compound, the call in experiment [2], in [3], in experiment [4], in [9] and in [11] was inactive.

Consider `O=C(O)c1cc(Cl)cc([N+](=O)[O-])c1Cl`, for which the Potency result in [1], in experiment [5], in experiment [6], in experiment [7], in [8] and in experiment [10] was “inactive” each time. Moreover, in experiment [12], the Potency result is “inactive”. In addition, the compound was classed as inactive in experiment [2], in experiment [3], in [4], in [9], in experiment [11] and in experiment [13].

Turning to `CCOCCOCCOCC`, the Potency result in [1], in experiment [5], in experiment [6], in [7], in experiment [8] and in experiment [10] was “inactive” throughout. Besides, the compound was called inactive in experiment [2], in experiment [3], in experiment [4], in experiment [9] and in experiment [11].

On to `O=C(NCCc1c[nH]c2ccccc12)c1cccnc1`, for which the Potency result in [1], in experiment [5] and in [8] was “inactive” each time. Besides, the compound was called inactive in [2], in experiment [3], in experiment [4] and in experiment [11]. The Potency in [14] was 21.1 µM (active).

For the compound `CCCCNc1ccc(C(=O)OCCN(C)C)cc1`, the Potency result in experiment [1], in experiment [5], in experiment [6] and in [8] was “inactive” each time. In addition, the result in experiment [2], in experiment [3], in experiment [4], in experiment [15], in experiment [16] and in experiment [9] was inactive. In addition, the outcome in experiment [11] was inactive.

Regarding `C=Cc1ccccn1`, the Potency result in experiment [1], in experiment [14], in experiment [5], in experiment [6], in [7] and in [8] was “inactive” each time. For the same compound, the Potency result in experiment [10] is “inactive”. Also, the compound was called inactive in [2], in experiment [3], in [9] and in experiment [11].

As to `O=C(/N=N/C(=O)OCc1ccccc1)OCc1ccccc1`, the Potency result in experiment [1], in [5], in experiment [7] and in [8] was “inactive” in each case. Also, the result in [2], in experiment [3], in experiment [4], in experiment [9] and in [11] was inactive. Also, the Potency in experiment [10] was 54.5 µM (active).

Regarding `CC(C)CC(=O)O`, the Potency in experiment [1] is 10.7 µM (active). Besides, the compound was called inactive in experiment [2], in experiment [3], in [11] and in [13]. For the same compound, the Potency entry in experiment [14], in experiment [5], in experiment [6] and in experiment [8] was “inactive” in each case.

Take `CC(C)CC(C)CC(C)CC(C)COC(=O)c1ccccc1C(=O)OCC(C)CC(C)CC(C)CC(C)C` (stereo unspecified): the Potency result in experiment [1], in [5], in experiment [6], in [7], in [8] and in [12] was “inactive” throughout. For the same compound, the call in experiment [2], in experiment [3], in experiment [4], in experiment [11] and in [13] was inactive.

With `CCN(C)C(=O)Oc1cccc([C@H](C)N(C)C)c1`, the Potency result in experiment [1], in [14], in [5], in experiment [6], in experiment [7] and in experiment [8] was “inactive” throughout. The Potency result in experiment [10] is “inactive”. For the same compound, the result in [2], in experiment [3], in experiment [9] and in experiment [11] was inactive.

As for `C[C@H](N)[C@H](O)c1cccc(O)c1`, the Potency entry in experiment [1], in [14], in experiment [5], in experiment [6] and in experiment [8] was “inactive” in each case. For the same compound, the result in [2], in experiment [3] and in experiment [11] was inactive.

For `COc1ccc(OC)c(Cl)c1`, the Potency entry in experiment [1], in experiment [5], in experiment [7], in [8], in experiment [10] and in [12] was “inactive” throughout. For the same compound, the outcome in experiment [2], in experiment [3], in experiment [4], in experiment [9], in experiment [11] and in experiment [13] was inactive.
